Measured values taken from PubChem BioAssay (NCI).
The panel holds about 79,000 compounds, 15% with a hit somewhere; the sample as a whole holds those more often. A number with no mark means an inactive call. Activity calls are given as the source filed them. Rule as the data show it: active = growth inhibition above about 70%; inactive = the rest.

Columns and labels:
[1] = NCI Yeast Anticancer Drug Screen. Data for the rad50 strain (AID 155);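 also: 0% = growth of vehicle-only cultures of the same strain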; conditions: S. cerevisiae rad50 strain growth inhibition, stronger effect = higher value
Procedure, shortened: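 DNA repair mutant yeast, compound exposure, growth read-out; inhibition is taken relative to vehicle.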

[2] = NCI Yeast Anticancer Drug Screen. Data for the mec2-1 strain (AID 157); conditions: S. cerevisiae mec2-1 strain, stronger effect = higher value
Procedure, shortened: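 Cells of the genetically defined mec2-1 yeast strain are incubated with test compound. Inhibition of growth is calculated against vehicle-treated controls.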

[3] = NCI Yeast Anticancer Drug Screen. Data for the sgs1 mgt1 strain (AID 161);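 also: 0% = growth of cultures given vehicle only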; conditions: S. cerevisiae sgs1 mgt1 strain, stronger effect = higher value
Procedure, shortened: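 Test agents were incubated with a DNA-repair-mutant yeast strain. Growth was then read and compared against vehicle-treated controls.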

[4] = NCI Yeast Anticancer Drug Screen. Data for the cln2 rad14 strain (AID 165);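 also: 0% = growth equal to vehicle treated cultures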; conditions: S. cerevisiae cln2 rad14 strain, stronger effect = higher value
Procedure, shortened: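 The screen exposed genetically defined yeast (cln2 rad14) to test compounds and scored growth inhibition relative to vehicle-treated controls.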

[5] = NCI Yeast Anticancer Drug Screen. Data for the bub3 strain (AID 167); conditions: S. cerevisiae bub3 mutant strain, stronger effect = higher value
Procedure, shortened: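 In this screen, a yeast mutant lacking normal mitotic checkpoint function is challenged with compound. Relative growth versus vehicle gives the inhibition value.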

[6] = NCI Yeast Anticancer Drug Screen. Data for the mlh1 rad18 strain (AID 175); conditions: S. cerevisiae mlh1 rad18 strain growth inhibition, stronger effect = higher value
Procedure, shortened: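 Compound-treated yeast growth, normalised to vehicle controls. Strain bears defined DNA repair mutations.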

[7] = at 5.0 µM (retest, dose inferred, filed as 0.5)
[8] = at 50.0 µM (retest, dose inferred, filed as 5.0)

SMILES	growth inhibition [1, 7]	growth inhibition [1, 8]	growth inhibition ([1]; at 50.0 µM)	growth inhibition [2, 7]	growth inhibition [2, 8]	growth inhibition ([2]; at 50.0 µM)	growth inhibition [3, 7]	growth inhibition [3, 8]	growth inhibition ([3]; at 50.0 µM)	growth inhibition [4, 7]	growth inhibition [4, 8]	growth inhibition ([4]; at 50.0 µM)	growth inhibition [5, 7]	growth inhibition [5, 8]	growth inhibition ([5]; at 50.0 µM)	growth inhibition [6, 7]	growth inhibition [6, 8]	growth inhibition ([6]; at 50.0 µM)
COc1c(I)cc(I)c(O)c1I	6%	39%	94.4% (active)	10%	80% (active)	93.8% (active)	7%	64%	91% (active)	10%	36%	88.1% (active)	3%	36%	69.9%	9%	77% (active)	94.2% (active)
O=C(c1ccc(Cl)c([N+](=O)[O-])c1)c1ccc(Cl)c([N+](=O)[O-])c1	21%	93% (active)	59%	12%	94% (active)	93.4% (active)	13%	90% (active)	85% (active)	1%	80% (active)	39.5%	-8%	95% (active)	96.2% (active)	24%	96% (active)	96.7% (active)
COc1ccc(C2Oc3ccc(Cl)cc3C=C2[N+](=O)[O-])cc1OC (configuration not stated)	89% (active)	97% (active)	74% (active)	91% (active)	96% (active)	77% (active)	86% (active)	97% (active)	85.5% (active)	63%	96% (active)	84.3% (active)	88% (active)	96% (active)	86.7% (active)	95% (active)	97% (active)	86.2% (active)
CCN(CC)CC(O)c1c(-c2ccccc2)c(-c2ccccc2)c2n1CCC2 (configuration not stated)	-4%	92% (active)	93.7% (active)	-3%	96% (active)	32%	-2%	83% (active)	56.7%	-11%	17%	-4.75%	-3%	90% (active)	92.6% (active)	-9%	92% (active)	47.6%
CCCCCCCC(=O)N1CCCCC1CC (configuration not stated)	-142%	14%	72.1% (active)	-49%	-30%	25.6%	-63%	24%	73% (active)	-53%	-68%	-6.15%	-53%	17%	-9.4%	-118%	-64%	24.2%
CNc1cc(SC)nc(N)n1	3%	-7%	89.7% (active)	-2%	-3%	94.3% (active)	1%	-9%	92.8% (active)	-1%	0%	91.8% (active)	-1%	-1%	75.4% (active)	0%	-4%	95% (active)
O=C(c1ccc(Cl)cc1)c1ccc(OCCCOc2ccc(C(=O)c3ccc(Cl)cc3)cc2)cc1	-14%	-32%	17.5%	-13%	2%	-16.1%	-18%	-4%	-2.15%	-30%	-7%	38.1%	-14%	-14%	-14.6%	-22%	-26%	-1.7%
CC12CC(Sc3ccccc3N1)c1ccccc1O2 (configuration not stated)	37%	54%	42.2%	28%	46%	25.3%	43%	80% (active)	51.8%	33%	40%	27.4%	40%	73% (active)	76.3% (active)	40%	73% (active)	44.5%
CCOC(C)(OCC)C(N)c1ccccc1 (configuration not stated)	-15%	-12%	14.3%	10%	-17%	19.4%	6%	9%	-0.2%	-1%	5%	-5.65%	6%	9%	-6.9%	2%	9%	1.05%
COc1ccc(C(=O)Cn2c(C(C)=O)nc3ccccc32)cc1	26%	66%	-23.6%	18%	36%	-21.1%	36%	73% (active)	-14.5%	6%	32%	4%	31%	36%	-32.6%	28%	52%	-43.2%
Cc1ccc2cc3ccccc3c(-c3ccccc3)c2c1	5%	-3%	10.6%	-13%	-29%	12.9%	6%	-61%	-9.35%	5%	-16%	37%	-11%	-12%	-1.15%	-2%	0%	-5.65%
CCCc1cc2c(cc1CN(C#N)Cc1cc3c(cc1CCC)OCO3)OCO2	-4%	54%	95.3% (active)	2%	84% (active)	96.3% (active)	1%	57%	93.2% (active)	-2%	60%	95.8% (active)	-4%	87% (active)	97% (active)	-1%	73% (active)	95% (active)
CCN1/C(=C/C(C)=C/c2sc3ccccc3[n+]2CC)Sc2ccccc21	98% (active)	97% (active)	92% (active)	97% (active)	100% (active)	94% (active)	98% (active)	100% (active)	94% (active)	97% (active)	99% (active)	93.7% (active)	98% (active)	99% (active)	92.8% (active)	98% (active)	99% (active)	92% (active)
O=C1OCCN1/N=C/c1ccc([N+](=O)[O-])o1	14%	54%	81.2% (active)	7%	30%	54.1%	9%	62%	87.7% (active)	-2%	27%	50.1%	7%	39%	40.8%	30%	72% (active)	88.5% (active)
Nc1nc(-c2cc3cc(Cl)ccc3o2)cs1	47%	75% (active)	1.1%	34%	61%	-6.7%	39%	75% (active)	24.4%	35%	50%	15.8%	46%	71% (active)	43.7%	51%	79% (active)	-4.25%
CN(C)C(=S)NC(=S)Nc1ccc2ccccc2c1	5%	88% (active)	62.8%	17%	89% (active)	40.9%	34%	82% (active)	66.2%	8%	87% (active)	46.5%	2%	92% (active)	57.4%	12%	92% (active)	73.3% (active)
Clc1ccc(OCCC(Cn2ccnc2)c2ccc(Cl)cc2Cl)c(Cl)c1 (configuration not stated)	94% (active)	98% (active)	66%	91% (active)	99% (active)	55.9%	94% (active)	98% (active)	58.2%	86% (active)	97% (active)	64%	93% (active)	98% (active)	48.1%	90% (active)	98% (active)	55.7%
CC(=O)Nc1ccc(NC(=S)Nc2ccc(NC(C)=O)cc2)cc1	97% (active)	99% (active)	92% (active)	47%	100% (active)	15%	68%	100% (active)	-1.7%	43%	99% (active)	-5.1%	62%	100% (active)	0.6%	82% (active)	99% (active)	13.8%
COC1OC(CI)C(OC(c2ccccc2)(c2ccccc2)c2ccccc2)C(OC(c2ccccc2)(c2ccccc2)c2ccccc2)C1OC(c1ccccc1)(c1ccccc1)c1ccccc1 (configuration not stated)	-14%	-6%	96.4% (active)	-17%	-22%	98.5% (active)	-8%	-18%	94.5% (active)	-10%	14%	97.8% (active)	1%	-13%	97% (active)	-17%	11%	95.9% (active)
